A selection: hits, their analogues and other compounds. The true share with any hit is near 1.5%.
GALK inh: blocks human galactokinase activity. P51570. Purified GALK, Kinase-Glo residual ATP luminescence. AID 1868. 270,000 compounds, 0.007% hits. Potency, µM (titrated, usually from 57.5 µM), for the others: at the top dose activity change, negative = inhibition, actives largely listed as inhibitors; further: potency means the concentration at half of the fitted maximal effect
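Kinase-Glo Plus luminescence measured ATP left after a 1 h room-temperature reaction. The reaction used 5 nM GALK, 100 uM galactose and 35 uM ATP at pH 8.0 (20 mM HEPES, 5 mM MgCl2, 60 mM NaCl, 1 mM DTT, 0.01% BSA).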
rTrxR1 inhibitor: blocks rat thioredoxin reductase 1 | recombinant rTrxR1, NADPH fluorescence consumption, selenite substrate | Potency, µM (doses to about 114 µM), inactives show at the highest dose activity change, negative = inhibition, usual class: inhibitors | 390,000 compounds, 1% hits; further: potency means the concentration at half of the fitted maximal effect; nearly all actives have a fitted effect of over 65% in size
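Rat TrxR1 (90 nM in the dispensed reagent) was pre-reduced with 400 uM NADPH for 5 min at room temperature, then incubated with compound for 15 min. After 400 uM selenite was added, NADPH fluorescence (Ex 340/Em 450 nm) was followed for 8 min.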
Eya2 phos inh: Eya2 (human) phosphatase inhibition. O00167. recombinant Eya2, OMFP fluorescence dephosphorylation (OMFP is methylfluorescein phosphate). Potency, µM (top dose mostly 76.9 µM), for the others: at the highest dose activity, negative = inhibition, usual class: inhibitors. 330,000 compounds, 0.006% hits. AID 488837; further: potency means the concentration at half of the fitted maximal effect
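Eya2 protein (added as 0.2 uM solution) was preincubated with compound for 10 min at ambient temperature in 50 mM HEPES pH 7.5, 50 mM NaCl, 5 uM MgCl2, 0.05% BSA, 1 mM DTT. OMFP (added at 50 uM) then reacted 10 min; fluorescence read at 485/525 nm.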
TrxR1 substrate: rat thioredoxin reductase 1 substrate activity; purified TrxR1 substrate turnover, NADPH consumption readout; 390,000 compounds, 0.01% hits; O89049; Potency, µM (series often up to 114 µM), for the others: at the top dose activity change, negative = substrate turnover; further: potency means the concentration at half of the fitted maximal effect; nearly all actives have a fitted effect of over 50% in size
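Rat TrxR1, dispensed at 90 nM, was prereduced with 400 uM NADPH (final) for 5 min at ~22 deg C, then incubated with compound 15 min before 400 uM selenite. A first-read NADPH fluorescence drop versus no-compound background flagged substrates.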
Six1-Eya2 blk: Six1/Eya2 interaction inhibition; Q15475+O00167; AlphaScreen GST-Six1/His-Eya2 binding, biochemical; active compounds read low; activity change, % (concentration not given with the values); 360,000 compounds, 0.56% hits; AID 651725; in the data active means activity change below about -65%; inconclusive means mostly about -30% to -63%
Target sequence (O00167 whole entry, looked up): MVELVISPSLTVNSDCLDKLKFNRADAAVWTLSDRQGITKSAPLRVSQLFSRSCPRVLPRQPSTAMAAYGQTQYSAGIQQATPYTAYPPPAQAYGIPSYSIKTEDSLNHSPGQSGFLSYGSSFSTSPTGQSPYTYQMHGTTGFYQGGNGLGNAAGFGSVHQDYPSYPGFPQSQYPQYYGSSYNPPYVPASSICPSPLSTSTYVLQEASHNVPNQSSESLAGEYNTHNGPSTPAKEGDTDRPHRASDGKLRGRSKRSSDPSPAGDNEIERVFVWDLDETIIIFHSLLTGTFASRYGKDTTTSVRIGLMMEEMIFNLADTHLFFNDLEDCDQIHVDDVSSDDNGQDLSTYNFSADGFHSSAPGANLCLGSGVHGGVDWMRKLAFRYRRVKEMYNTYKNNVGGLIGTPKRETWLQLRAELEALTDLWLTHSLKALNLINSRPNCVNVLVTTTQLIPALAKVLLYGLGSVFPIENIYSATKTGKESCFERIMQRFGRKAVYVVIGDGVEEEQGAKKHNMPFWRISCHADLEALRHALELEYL
Target sequence (Q15475 whole entry, looked up): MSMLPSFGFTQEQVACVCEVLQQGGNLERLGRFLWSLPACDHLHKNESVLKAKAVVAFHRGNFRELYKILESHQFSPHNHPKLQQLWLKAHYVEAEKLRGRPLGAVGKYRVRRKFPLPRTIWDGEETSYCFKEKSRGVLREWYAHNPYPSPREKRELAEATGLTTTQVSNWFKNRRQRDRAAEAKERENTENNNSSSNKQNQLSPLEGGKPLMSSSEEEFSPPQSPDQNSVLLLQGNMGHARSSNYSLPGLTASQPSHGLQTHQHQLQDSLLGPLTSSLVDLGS
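Homogeneous AlphaScreen proximity assay pairing GST-Six1 with His-tagged Eya2 (added as 5X mix: 250 nM and 500 nM) in 50 mM Tris pH 8.0, 300 mM NaCl, 1 mM TCEP. Glutathione donor and nickel acceptor beads; 1 h, 37 °C, dark.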
CtBP-E1A blk: CtBP/E1A binding inhibition. AlphaScreen GST-E1A/His-CtBP binding, 1536-well; active compounds read low. activity change, % (no concentration beside the values). 340,000 compounds, 0.49% hits. AID 651724; in the data active means activity change below about -65%; inconclusive means mostly about -30% to -63%
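Protein mix (5X: 125 nM each GST-E1A, His-CtBP) was incubated with pinned compound 2 h at 37 deg C in dark, in 50 mM Tris pH 8.0 buffer with 300 mM NaCl. Glutathione donor and nickel acceptor beads followed; AlphaScreen signal read after 1 h.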
An asterisk follows results filed as active; ? = inconclusive; · = no result given; ! = not confirmed by another sample; [ ] = remark or other dose. Unless noted, the call rests on the fitted dose curve; in most records, active means well fitted curve in the direction sought with a large enough effect; inconclusive means small, poorly fitted or top-dose-only effect, or another doubt; inactive means no such curve, though single readings can be large; an effect the other way counts as inactive or inconclusive. On the % scale 0 is the no-effect control and ±100 the full control effect.

SMILES	GALK inh	rTrxR1 inhibitor	Eya2 phos inh	TrxR1 substrate	Six1-Eya2 blk	CtBP-E1A blk
Cc1cc(C)c(NC(=O)Cn2c(=O)n(-c3cccc(C(F)(F)F)c3)c(=O)c3c(C)c(C)sc32)c(C)c1	·	19%	·	1%	·	·
COc1cc(NC(=O)c2cnc3c(-c4ccc(F)cc4)c(C)nn3c2C)cc(OC)c1	·	7%[57.1 µM]	·	-5%[57.1 µM]	·	·
Cc1ccc(-n2c(SCC(=O)NCc3ccco3)nnc2-c2cccnc2)c(C)c1	-2%	56µM*	12%	-2%	-3	-8
Cn1c(SCC(=O)N/N=C/C=C/c2ccco2)nc2ccccc21	0%	45µM*	-7%	-13%	-20	15
CC1(C)CC(=O)C(N=Nc2ccc(-c3ccccc3)cc2)=C(O)C1	-2%	-1%	5%	-9%	-2	-2
O=C(Oc1c(Cl)cc(Cl)c2cccnc12)N1CCOCC1	0%	12%	-44%	2%	3	-10
COc1cc2nc(Cl)nc(NC(C)C)c2cc1OC	·	?	·	-17%	·	·
Cc1cc(SCC(=O)NC(=O)NCc2ccco2)nc2c(C)cccc12	-1%	?	2%	6%[57.1 µM]	-9	0
O=C(N/N=C/c1cccc([N+](=O)[O-])c1O)c1cccs1	0%	-21%	-6%	-20%	-91*	7
CCOCCc1nn2c(=O)cc(COC(=O)C3CCCCC3)nc2s1	·	23%[57.1 µM]	·	10%[57.1 µM]	·	·
O=C1c2ccccc2C(=O)N1c1ccccn1	·	5%	·	0%	·	·
O=C(Nc1ccc2ccccc2c1)c1ccc2[nH]c(=O)c(=O)[nH]c2c1	0%	-5%	-26%	-1%	?	-85*
CCN(CC)CCCNC(=O)/C=C/C(=O)O	0%	2.8µM*	-16%	19%[57.1 µM]	-7	-17
O=C1/C(=C/N(C(=O)c2ccco2)c2ccc(Br)cc2)Sc2ccccc21	3%	14µM*	9%	-4%	-12	-6
CCOc1cc(/C=C2\C(=O)N(Cc3ccco3)C(C)=C2C(=O)OC)ccc1O	-1%	22µM*	6%	-9%	-16	0
COc1cc(/C=C2\C(=O)ON=C2c2ccc(Cl)cc2)ccc1O	·	20µM*	·	-1%	-4	-1
COc1ccccc1/C=C/C=C1\Oc2c(ccc(O)c2CN(C)C)C1=O	-2%	?	?	-25%	-1	-3
CC(=O)c1ccc(Nc2cc(C)nc3nc(Cc4ccccc4)nn23)cc1	·	5%	·	-4%	·	·
CCC1Oc2ccc(C)cc2N(CC(=O)NC2CCCCC2)C1=O (stereo not given)	-3%	12%	13%	6%	3	1
CCOC(=O)/C=C/C(=O)OCC(=O)Nc1cccc(Cl)c1Cl	0%	14µM*	-15%	1%	2	-25
COc1cccc(/C=C/C(=O)OCC(=O)Nc2ccc(Cl)c(S(=O)(=O)N(C)C)c2)c1	0%	-22%[57.1 µM]	1%	-4%[57.1 µM]	-14	?
O=C(/C=C/c1ccco1)N1CCCC(c2ccccc2)C1 (stereo not given)	0%	32µM*	-19%	0%	-24	·
COC(=O)c1c(Cl)c2n3ccccc3c(C)c(-c3ccccc3)c-2c1C(=O)OC	-1%	?	3%	-15%	-68*	?
Cc1ccc(C)c(S(=O)(=O)N2CCN(C(=O)/C=C/c3ccco3)CC2)c1	·	7.9µM*	-13%	2%	-13	-5
CSc1ccc(-c2nc3cccc(C)n3c2Nc2ccc(Cl)cc2)cc1	·	-6%	·	56%	·	·
SMILES	GALK inh	rTrxR1 inhibitor	Eya2 phos inh	TrxR1 substrate	Six1-Eya2 blk	CtBP-E1A blk
O=C(Nc1ccc2nc3n(c(=O)c2c1)CCCC3)c1cc([N+](=O)[O-])ccc1F	-1%	-21%	-2%	-2%	-29	-15
O=C(N/N=C/c1ccc(O)cc1O)/C(=C/c1ccccc1)CCO	0%	-5%	-6%	-7%	-89*	-92*
Cc1noc(NS(=O)(=O)c2ccc(NC(=O)CSc3nc4ccccc4[nH]3)cc2)c1C	-2%	15%	9%	9%	-6	-1
CSc1ccc(CNC(=O)c2sc3ncnc(N(C)C4CCCCC4)c3c2C)cc1	·	1%[57.1 µM]	·	-10%[57.1 µM]	·	·
N#C/C(=C\c1ccc([N+](=O)[O-])o1)c1nc2ccccc2[nH]1	-3%	2.8µM*	7%	4%	-5	-6
Cc1ccc2c(c1C)NC(C(=O)O)C1CC=CC21 (stereo not given)	2%	2.5µM*	-1%	13%	-26	-6
Cc1ccc(CNC(=O)CCS(=O)(=O)c2ccc(Br)s2)o1	-2%	8.9µM*	7%	7%	-1	2
Cc1ccn(CC(=O)N/N=C/c2cc([N+](=O)[O-])ccc2O)n1	2%	-16%	2%	-18%	-90*	-93*
COc1cccc(NC(=O)CN(C)S(=O)(=O)c2cccs2)c1	·	22%	·	0%	·	·
NC(=O)CSc1oc(-c2ccco2)nc1S(=O)(=O)c1ccccc1	3%	40µM*	4%	4%	-1	-4
Cc1nc([N+](=O)[O-])c(Br)n1CC(=O)c1ccc(F)cc1	-4%	2.5µM*	-3%	6%	4	4
O=[N+]([O-])c1ccc(Cl)c(/C=N/n2c(-c3ccncc3)n[nH]c2=S)c1	·	5%[57.1 µM]	-2%	-19%[57.1 µM]	-79*	-73*
CCC(C(=O)N(C)Cc1ccccc1)n1nc(C)c2sc3ccccc3c2c1=O (stereo not given)	·	33%	·	45%	·	·
Cn1c(=O)c2cc(S(=O)(=O)NCCC(=O)N3CC=C(c4ccccc4)CC3)ccc2n(C)c1=O	-2%	17%	-11%	15%	?	-86*
COC(=O)c1cc2c(-c3ccccc3)c(C)c3ccccn3c-2c1C(=O)OC	0%	-1%	10%	-10%	-69*	?
COc1ccc(-c2cc(OC(=O)c3ccc(Cl)cc3)c3c(C)oc(C)c3c(=O)c2)cc1	·	50µM*	·	-7%	·	·
CCc1ccc(NC(=O)c2cc(S(=O)(=O)N3CCCCCC3)ccc2F)cc1	·	1%[57.1 µM]	·	-2%[57.1 µM]	·	·
Cc1cc(C(=O)N/N=C/c2ccc([N+](=O)[O-])o2)c(C)o1	-1%	?	?	-3%	-15	·
CCC(=O)NC(c1ccc(OC)cc1)c1c(O)ccc2ccccc12 (stereo not given)	-2%	15%	-2%	10%	1	·
CC(NC(=O)Cn1ncc2c3ccccc3n(Cc3ccc(F)cc3)c2c1=O)c1ccccc1 (stereo not given)	·	27%	·	29%	·	·

From PubChem
